High-throughput results from PubChem BioAssay.
S aureus helic – S. aureus DNA helicase inhibition. inhibition, % (concentration not given with the values). AID 485395. 120,000 tested, 0.05% active. purified S. aureus helicase, fluorescence unwinding assay; in the data active means inhibition above about 25%, passing the limit was not always enough;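 further: 0% = mean of negative control wells and 100% = mean of positive control wells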
Sa growth 42C – inhibitors of Staphylococcus aureus growth at 42 °C; S. aureus RN4220 growth, OD600, 20 h; stronger effect = lower value; 170,000 tested, 0.53% active; AID 720641; relative growth, % (test concentration not listed);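 active means relative growth at most 50% at the other temperature and 20+ points below 30 °C, or under 10% at both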
HCMV UL50-53 inh – cytomegalovirus nuclear egress complex inhibition; HTRF UL50-UL53 interaction, normalized percent inhibition; inhibition, % (test concentration not listed); 190,000 tested, 0.15% active; AID 1918969; in the data active means inhibition above about 27%, passing the limit was not always enough
An asterisk follows results filed as active; i = inactive; · = not tested or not shown; ! = not confirmed by another sample. Shown is part of a subset that was picked to be rich in hits.

SMILES	S aureus helic	Sa growth 42C	HCMV UL50-53 inh
COc1cc(/C=C2\C(=O)N(c3ccc(Cl)c(C(=O)O)c3)N=C2C)ccc1OCc1ccccc1	·	·	25.9
COc1nc(OCC#N)nc(N(C)C)n1	4.0	96.4	3.4
COn1c(=O)c(-c2cccc(C(F)(F)F)c2)[n+]([O-])c2ccccc21	7.0	93.0	-108.8
CC(Nc1nc(C(C)(C)C)cs1)=C(C#N)C#N	7.0	4.2*	-19.1
Oc1ccc2ccccc2c1C=NCc1cccnc1	·	71.9	-7.5
CSc1nc(NCc2ccccc2)c(C#N)c(-c2ccccc2)n1	-21.0	115.1	21.6
O=C1N=c2ccccc2=C1c1c(O)[nH]c2ccc(Cl)cc12	-7.0	48.9*	-0.8
CCC[C@@H]1C[C@@H](C(=O)N[C@H]([C@H]2O[C@H](SC)[C@H](O)[C@@H](O)[C@H]2O)[C@H](C)O)N(C)C1	·	0.0*	-37.0
CCN(c1ccccc1)C1(O)C(=O)c2ccccc2C1=O	4.0	100.7	·
CCN(C(=O)Cc1c(C(=O)O)[nH]c2ccc(Cl)cc12)c1ccc(C)c(C)c1	6.0	79.9	·
O=C1CCCC2=C1C1(O)C(=O)c3ccccc3C1(O)O2 (stereo unspecified)	-7.0	95.1	78.4*
N#CSc1c(Cl)nc2sccn12	0.0	1.8*	-18.4
Oc1cccc(N=Cc2cc(Br)ccc2O)c1	-10.0	32.2*	-1.9
CCn1nccc1C1CCCN1C(=O)Nc1ccc(F)c(Cl)c1 (stereo unspecified)	·	·	10.9
COCc1nnc(C(=O)Nc2cccc(C(=O)NCCc3c[nH]c4ccc(OC)cc34)c2)s1	·	·	-15.4
OC12CC3CC(CC(C3)C1)C2	6.0	105.2	8.1
CCc1cc(-c2[nH]ncc2-c2cnn(-c3ccccc3)c2)c(O)cc1O	17.0	9.5*	-14.8
CCOC(=O)c1c(-c2cccs2)csc1NC(=O)c1ccccc1	6.0	113.9	2.6
CC1=CC(C)=NS(=O)(=O)N1	-5.0	81.0	-29.0
Cc1cc(NC2CCCCC2)nc(-n2nc(C)cc2C)n1	·	·	-28.1
Cn1cnnc1SCc1cc(=O)c(OCc2cccc(F)c2)co1	-6.0	98.2	-8.4
Nc1cc(C(F)(F)F)c[nH]c1=O	14.0	96.8	-38.3
Cc1ccc(C)n1-c1ccsc1C(=O)CC#N	·	·	-14.8
O=C1c2ccccc2C(=O)c2c1oc1c3c(ccc21)OCN(CCC1=CCCCC1)C3	6.0	7.0*	-102.8
COc1ccc(N2CC(=O)N(/N=C/c3ccc(N(C)C)cc3)C2=S)cc1	-2.0	102.7	-21.6
SMILES	S aureus helic	Sa growth 42C	HCMV UL50-53 inh
O/N=C/c1c(Cl)nc2sccn12	·	·	-9.3
Cc1cc(=O)[nH]c(Nc2ccc(C)c(C)c2)n1	·	·	5.9
O=c1[nH]sc2ccccc12	22.0	-1.8*	9.6
Oc1ccccc1C=Nc1cccc(N=Cc2ccccc2O)c1	1.0	108.9	·
COc1ccc(C2=NN(C(=O)CCC(=O)O)C(c3ccc(C)cc3)C2)cc1 (stereo unspecified)	·	·	-29.0
COc1ccc(C2C3=C(CCCC3=O)Nc3n[nH]c(-c4ccc(Cl)cc4)c32)cc1OC (stereo unspecified)	2.0	84.1	·
Cc1ccc(C)c(-c2nnc(NC(=O)c3ccc(S(=O)(=O)N4CCc5ccccc54)cc3)o2)c1	21.0	1.9*	-24.1
Cc1noc(C)c1CSc1nc2c(sc3ncccc32)c(=O)n1CC(C)C	·	·	38.0*
COc1ccccc1NC(=O)CN1N=C(c2ccccc2)c2ccccc2S1(=O)=O	·	·	-21.7
CCn1c(C(=O)O)c(CNCc2ccccc2)c2ccc(OC)cc21	2.0	93.4	·
COc1ccccc1N1CCN(Cc2cccc3ccccc23)CC1	·	91.3	-16.0
Cc1ccc(Cc2cn3cc(-c4ccc(F)cc4)nc3s2)cc1	·	95.8	-19.4
Cc1nnc(SCC(=O)Nc2nc3ccccc3s2)[nH]c1=O	·	·	10.3
O=C1c2ccccc2OCC1c1ccccc1 (stereo unspecified)	·	90.2	-16.0
COC1C=CO[C@@]2(C)Oc3c(C)c(O)c4c(O)c(c(C=NN5CCN(C)CC5)c(O)c4c3C2=O)NC(=O)C(C)=CC=CC(C)C(O)C(C)C(O)C(C)C(OC(C)=O)C1C (stereo partly specified)	·	·	-103.3
CN1/C(=C\C(=O)CSCCO)C(C)(C)c2ccccc21	i	-0.5*	-47.5
C=C(C)CN(CC)c1nc(N)c2c(N)nc3c(c2c1C#N)CC(=O)N3C12CC3CC(CC(C3)C1)C2	-11.0	91.6	1.9
CCCC1CC(C(=O)NC(C(C)Cl)C2OC(SC)C(O)C(O)C2O)N(C)C1 (stereo unspecified)	·	·	-6.8
CC1CC(C)CN(C(=O)Nc2ccc3c(c2)N(Cc2ccccc2)C(=O)c2ccccc2S3)C1 (stereo unspecified)	·	·	-6.0
COC(=O)CNC(c1ccccc1)c1cc(Br)ccc1NC(=O)CCN1CCOCC1 (stereo unspecified)	6.0	21.2*	·
O=C(NCCc1ccccc1)N1CCn2cccc2C1c1ccccc1 (stereo unspecified)	7.0	84.7	-38.9
CCOC(=O)c1sc(-c2ccccc2)cc1N	7.0	·	-1.4
CCCN(CCC)S(=O)(=O)c1ccc(C(=O)Nc2nnc(-c3cccc(OC)c3)o2)cc1	-21.0	0.1*	35.9
COc1ccc(C(=O)Nc2c(O)c3ccccc3oc2=O)cc1OC	-3.0	98.1	2.0
O=c1cc(O)sc2ccccc12	0.0	56.7	-1.2
SMILES	S aureus helic	Sa growth 42C	HCMV UL50-53 inh
COc1cc(OC)c(OC)cc1CN1CCN(c2cccc(C)c2C)CC1	-8.0	107.2	73.2*
CC(C)c1ccc(S(=O)(=O)/N=C2/C=C(Sc3ncn[nH]3)C(=O)c3ccccc32)cc1	16.0	1.2*	·
S=C=Nc1ccc(N=C=S)cc1	·	·	-44.1
COc1cc(/C=C2\C(=O)N(c3ccc(S(N)(=O)=O)cc3)N=C2C)cc(Br)c1OCc1ccccc1	·	·	46.2*
CC(C)CC(=O)Nc1ccc2nc(SCc3cc(=O)n4ccsc4n3)sc2c1	6.0	77.2	-31.8
c1ccc(-c2cnc3nonc3n2)cc1	14.0	0.8*	-47.3
COc1ccc(Cn2nnc3c(=O)[nH]c(C4CCN(C(=O)c5ccc(C)cc5)CC4)nc32)cc1OC	·	10.3	6.9
S=c1nc(-c2cccs2)cn[nH]1	-2.0	38.5*	-98.0
CC(C)NC(=O)CN1C(c2ccccc2)=CC(c2ccccc2)n2nnnc21 (stereo unspecified)	·	·	-15.4
COc1ccccc1NC(=O)CC(O)(C(F)(F)F)C(F)(F)F	20.0	101.8	-2.9
CCOC(=O)c1ccc(Nc2nc3nonc3nc2Nc2cccc(C)c2C)cc1	·	-1.0*	-18.5
COc1cc2c(cc1OC)C(=O)C(CC1CCN(Cc3ccccc3)CC1)C2 (stereo unspecified)	·	45.7*!	-41.8
O=C(CSc1ccc(Cl)cc1)c1ccc[nH]1	11.0	113.0	-14.0
Cc1ccc2oc(=O)c3cc(C(=O)NCCN4CCCCC4C)sc3c2c1 (stereo unspecified)	46.0*	104.4	·
O=C(O)C1CC=CCC1C(=O)NNc1ncnc2ccccc12 (stereo unspecified)	6.0	102.1	-19.8
COc1ccccc1OCC(=O)N1CCN(c2ccccc2)CC1	13.0	94.2	-7.1
CN1CCC(N(C)C2CCN(Cc3ccccc3)CC2)CC1	7.0	95.5	-2.0
